Data reported in the supplement of paper PMC4466140.

biological target: CaNbp2; experiment: SPOT peptide array binding signal intensity (averaged, normalized) (arbitrary units (background-subtracted, floor 0; scale differs between SH3 domains)); higher = stronger binding of the SH3 domain to the peptide
How it was run: (§1)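 Spot intensities were captured after detection with anti-GST antibody, an HRP-linked anti-mouse secondary and luminol, and quantified with Genespotter. The probes were GST-fused SH3 domains from four yeast species, produced in E. coli BL21(DE3), purified on glutathione Sepharose and incubated at 10 μg/ml overnight at 4°C on cellulose-bound synthetic 15-mer peptides with cysteines replaced by serines. Binding signal is the normalized, background-subtracted spot intensity averaged over replicates, and its arbitrary units differ between domains.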

| Binder | SPOT peptide array binding signal intensity |
| --- | --- |
| QTREPNEPPPPSPAM | ≤ 0 |

biological target: CaRvs167; experiment: as above
How it was run: as §1

| Binder | SPOT peptide array binding signal intensity |
| --- | --- |
| QTREPNEPPPPSPAM | 1.67 |

biological target: CaRvs167-3; experiment: as above
How it was run: as §1

| Binder | SPOT peptide array binding signal intensity |
| --- | --- |
| QTREPNEPPPPSPAM | ≤ 0 |

biological target: CaSho1; experiment: as above
How it was run: as §1

| Binder | SPOT peptide array binding signal intensity |
| --- | --- |
| QTREPNEPPPPSPAM | ≤ 0 |

biological target: CaSla1-D1-D2; experiment: as above
How it was run: as §1

| Binder | SPOT peptide array binding signal intensity |
| --- | --- |
| QTREPNEPPPPSPAM | ≤ 0 |

biological target: CaSla1-D3; experiment: as above
How it was run: as §1

| Binder | SPOT peptide array binding signal intensity |
| --- | --- |
| QTREPNEPPPPSPAM | 0.5 |

biological target: ScAbp1; experiment: as above
How it was run: as §1

| Binder | SPOT peptide array binding signal intensity |
| --- | --- |
| QTREPNEPPPPSPAM | ≤ 0 |

biological target: ScBbc1; experiment: as above
How it was run: as §1

| Binder | SPOT peptide array binding signal intensity |
| --- | --- |
| QTREPNEPPPPSPAM | ≤ 0 |

biological target: ScBem1-D1; experiment: as above
How it was run: as §1

| Binder | SPOT peptide array binding signal intensity |
| --- | --- |
| QTREPNEPPPPSPAM | ≤ 0 |

biological target: ScBzz1-D1; experiment: as above
How it was run: as §1

| Binder | SPOT peptide array binding signal intensity |
| --- | --- |
| QTREPNEPPPPSPAM | 7 |

biological target: ScBzz1-D2; experiment: as above
How it was run: as §1

| Binder | SPOT peptide array binding signal intensity |
| --- | --- |
| QTREPNEPPPPSPAM | ≤ 0 |

biological target: ScCyk3; experiment: as above
How it was run: as §1

| Binder | SPOT peptide array binding signal intensity |
| --- | --- |
| QTREPNEPPPPSPAM | ≤ 0 |

biological target: ScFus1; experiment: as above
How it was run: as §1

| Binder | SPOT peptide array binding signal intensity |
| --- | --- |
| QTREPNEPPPPSPAM | ≤ 0 |

biological target: ScHof1; experiment: as above
How it was run: as §1

| Binder | SPOT peptide array binding signal intensity |
| --- | --- |
| QTREPNEPPPPSPAM | 1 |

biological target: ScHse1; experiment: as above
How it was run: as §1

| Binder | SPOT peptide array binding signal intensity |
| --- | --- |
| QTREPNEPPPPSPAM | ≤ 0 |

biological target: ScLsb1; experiment: as above
How it was run: as §1

| Binder | SPOT peptide array binding signal intensity |
| --- | --- |
| QTREPNEPPPPSPAM | 0.5 |

biological target: ScLsb2; experiment: as above
How it was run: as §1

| Binder | SPOT peptide array binding signal intensity |
| --- | --- |
| QTREPNEPPPPSPAM | ≤ 0 |

biological target: ScLsb3; experiment: as above
How it was run: as §1

| Binder | SPOT peptide array binding signal intensity |
| --- | --- |
| QTREPNEPPPPSPAM | 13.5 |

biological target: ScLsb4; experiment: as above
How it was run: as §1

| Binder | SPOT peptide array binding signal intensity |
| --- | --- |
| QTREPNEPPPPSPAM | 1.5 |

biological target: ScMyo3; experiment: as above
How it was run: as §1

| Binder | SPOT peptide array binding signal intensity |
| --- | --- |
| QTREPNEPPPPSPAM | 2210 |

biological target: ScMyo5; experiment: as above
How it was run: as §1

| Binder | SPOT peptide array binding signal intensity |
| --- | --- |
| QTREPNEPPPPSPAM | 1580 |

biological target: ScNbp2; experiment: as above
How it was run: as §1

| Binder | SPOT peptide array binding signal intensity |
| --- | --- |
| QTREPNEPPPPSPAM | ≤ 0 |

biological target: ScPex13; experiment: as above
How it was run: as §1

| Binder | SPOT peptide array binding signal intensity |
| --- | --- |
| QTREPNEPPPPSPAM | 1.75 |

biological target: ScRvs167; experiment: as above
How it was run: as §1

| Binder | SPOT peptide array binding signal intensity |
| --- | --- |
| QTREPNEPPPPSPAM | 1.33 |

biological target: ScSho1; experiment: as above
How it was run: as §1

| Binder | SPOT peptide array binding signal intensity |
| --- | --- |
| QTREPNEPPPPSPAM | 2 |

biological target: ScSla1-D1-D2; experiment: as above
How it was run: as §1

| Binder | SPOT peptide array binding signal intensity |
| --- | --- |
| QTREPNEPPPPSPAM | 1.5 |

biological target: ScSla1-D3; experiment: as above
How it was run: as §1

| Binder | SPOT peptide array binding signal intensity |
| --- | --- |
| QTREPNEPPPPSPAM | ≤ 0 |

biological target: SpAbp1-D1; experiment: as above
How it was run: as §1

| Binder | SPOT peptide array binding signal intensity |
| --- | --- |
| QTREPNEPPPPSPAM | ≤ 0 |

biological target: SpBbc1; experiment: as above
How it was run: as §1

| Binder | SPOT peptide array binding signal intensity |
| --- | --- |
| QTREPNEPPPPSPAM | ≤ 0 |

biological target: SpBzz1-D1; experiment: as above
How it was run: as §1

| Binder | SPOT peptide array binding signal intensity |
| --- | --- |
| QTREPNEPPPPSPAM | ≤ 0 |

biological target: SpBzz1-D2; experiment: as above
How it was run: as §1

| Binder | SPOT peptide array binding signal intensity |
| --- | --- |
| QTREPNEPPPPSPAM | 0.5 |

biological target: SpCyk3; experiment: as above
How it was run: as §1

| Binder | SPOT peptide array binding signal intensity |
| --- | --- |
| QTREPNEPPPPSPAM | 0.5 |

biological target: SpHof1; experiment: as above
How it was run: as §1

| Binder | SPOT peptide array binding signal intensity |
| --- | --- |
| QTREPNEPPPPSPAM | ≤ 0 |

biological target: SpHof1-2; experiment: as above
How it was run: as §1

| Binder | SPOT peptide array binding signal intensity |
| --- | --- |
| QTREPNEPPPPSPAM | 7.75 |

biological target: SpHof1-3; experiment: as above
How it was run: as §1

| Binder | SPOT peptide array binding signal intensity |
| --- | --- |
| QTREPNEPPPPSPAM | ≤ 0 |

biological target: SpHse1; experiment: as above
How it was run: as §1

| Binder | SPOT peptide array binding signal intensity |
| --- | --- |
| QTREPNEPPPPSPAM | ≤ 0 |

biological target: SpLsb1; experiment: as above
How it was run: as §1

| Binder | SPOT peptide array binding signal intensity |
| --- | --- |
| QTREPNEPPPPSPAM | ≤ 0 |

biological target: SpLsb4; experiment: as above
How it was run: as §1

| Binder | SPOT peptide array binding signal intensity |
| --- | --- |
| QTREPNEPPPPSPAM | ≤ 0 |

biological target: SpMyo1; experiment: as above
How it was run: as §1

| Binder | SPOT peptide array binding signal intensity |
| --- | --- |
| QTREPNEPPPPSPAM | 1240 |

biological target: SpNbp2; experiment: as above
How it was run: as §1

| Binder | SPOT peptide array binding signal intensity |
| --- | --- |
| QTREPNEPPPPSPAM | ≤ 0 |

biological target: SpPex13; experiment: as above
How it was run: as §1

| Binder | SPOT peptide array binding signal intensity |
| --- | --- |
| QTREPNEPPPPSPAM | 2 |

biological target: SpRvs167; experiment: as above
How it was run: as §1

| Binder | SPOT peptide array binding signal intensity |
| --- | --- |
| QTREPNEPPPPSPAM | 1.67 |

biological target: SpSla1-D1-D2; experiment: as above
How it was run: as §1

| Binder | SPOT peptide array binding signal intensity |
| --- | --- |
| QTREPNEPPPPSPAM | ≤ 0 |

biological target: SpSla1-D3; experiment: as above
How it was run: as §1

| Binder | SPOT peptide array binding signal intensity |
| --- | --- |
| QTREPNEPPPPSPAM | ≤ 0 |
